Consider 62 compounds from ChEMBL document CHEMBL1157539, “Thousands of chemical starting points for antimalarial lead identification” (Nature, 2010).

Each structure is given as a SMILES string.

Format in all cases: functional
In assay [1] the test system is Plasmodium falciparum. The experiment in a line: GSK_TCMDC: Inhibition of Plasmodium falciparum 3D7 in whole red blood cells, using parasite LDH activity as an index of growth. Test compounds present at 2uM.
In assay [2] the test system is Plasmodium falciparum. The assay is described as follows: GSK_TCMDC: Inhibition of Plasmodium falciparum Dd2 in whole red blood cells, using parasite LDH activity as an index of growth. Test compounds present at 2uM.
Assay [3] has as its system HepG2. The assay is described as follows: GSK_TCMDC: Percent inhibition of human HepG2 cell line. Test compounds present at 10uM.

Turning to `COc1ccc(CNCc2cccc(-c3ccc(-c4nc5cccc(C)c5[nH]4)s3)c2)cc1.O=C(O)C(F)(F)F`, the Inhibition (as a rule, the percentage by which the read-out fell short of the control) was determined as 100% in assay [1], 65% in assay [2] and 24% in assay [3].
As to `Cc1cccc2nc(-c3cccc(-c4ccc(NC(=O)c5ccoc5)cc4)c3)[nH]c12`, the Inhibition in assay [1] was 99%; in assay [2] it was 56%; in assay [3], 65%.
For `Cc1ccc2c(Cc3cnc(N)nc3N)cc(C)c(N)c2n1.Cl` the same measures were 91%, 92% and 0%.
The matching figures for `COc1ccc(N2CCN(CCCCNC(=O)c3ccc(NC(=O)c4ccc(Cl)c(Cl)c4)cc3)CC2)c(OC)c1`: 100%, 98% and 23%.
For `COc1ccc2c(N/N=C/c3ccccc3[N+](=O)[O-])ccnc2c1` the same measures were 100%, 97% and 98%.
Turning to `O=C(Nc1cc(Cl)cc(Cl)c1)c1cc(Cl)c(=O)n(Cc2cccc(Cl)c2)c1`, the Inhibition in assay [1] was 100%; in assay [2] it was 62%; in assay [3], 8%.
For `CCOC(=O)C1=C(C)NC(C)=C(C(=O)OCC)C1(C(=O)OCc1ccccc1)c1cccc(C(F)(F)F)c1` the same measures were 88%, 60% and 0%.
For `COc1ccc2[nH]c(C)cc(=NN=Cc3cccc(Cl)c3)c2c1` the same measures were 100%, 100% and 13%.
For `CCCc1cc(Cc2cnc(N)nc2N)cc(CCC)c1OCCCCC(=O)OC` the same measures were 94%, 0% and 0%.
Take `COc1ccc(C(=O)Nc2cc(Cl)c3c(c2)C2CCCN2CC3)cc1C(F)(F)F.Cl` (stereo unspecified): the Inhibition in assay [1] amounted to 99%; in assay [2], 33%; in assay [3], 35%.
Regarding `CCC(C)c1ccc(-n2c(Nc3ccccc3)nc3cc(S(N)(=O)=O)ccc32)cc1` (stereo unspecified), the figures for the Inhibition in assay [1], in assay [2] and in assay [3] were 88%, 28% and 0%, respectively.
As to `COc1ccc(NC(=O)/C=C/c2ccccc2Cl)cc1OCCN1CCC(c2nc3ccccc3[nH]2)CC1.Cl`, the Inhibition was 92% in assay [1], 16% in assay [2] and 35% in assay [3].
The matching figures for `COc1ccccc1N1CCN(CCCCNC(=O)c2ccc(NC(=O)c3cc4ccccc4o3)cc2)CC1`: 84%, 2% and 9%.
The matching figures for `N#Cc1cccc(Nc2nccc(NCC(O)c3ccccc3C(F)(F)F)n2)c1` (stereo unspecified): 98%, 39% and 36%.
Turning to `COc1cc(Nc2nccn3c(-c4ccsc4)cnc23)cc(OC)c1OC`, the Inhibition in assay [1] stood at 93%; in assay [2] it was 78%; in assay [3] it was 26%.
The matching figures for `O=C(Nc1ccc2c(c1)CCN2C1CCN(Cc2ccc(O)cc2)C1)c1ccco1` (stereo unspecified): 97%, 63% and 0%.
The matching figures for `Nc1cccc(CNCc2ccc(-c3cccc(-c4nc5cc(F)ccc5[nH]4)c3)cc2)c1.O=C(O)C(F)(F)F`: 100%, 94% and 36%.
Turning to `COc1ccc(C(=O)N2CCC3(CC2)C(=O)N(CC(=O)NCC2CCCCC2)CN3c2ccccc2)c(OC)c1`, the Inhibition was 100% in assay [1], 99% in assay [2] and 6% in assay [3].
In the case of `CNc1c2c(nc3ccc(NC(=O)CCCCCCc4ccccc4)cc13)CCCC2.Cl`, the Inhibition in assay [1] is 100%; in assay [2] it was 82%; in assay [3], 0%.
For `Cl.O=c1cc(NCCCNCc2csc(Br)c2Sc2ccc(Cl)cc2)[nH]c2ccccc12` the same measures were 95%, 83% and 5%.
For `CCN(CC)CCN1C(=O)c2oc3ccc(F)cc3c(=O)c2C1c1cccc(Cl)c1` (stereo unspecified) the same measures were 99%, 93% and 0%.
Consider `COc1ccc2nc(-c3cccc(C)n3)nc(Nc3ccncc3)c2c1`, for which the Inhibition is 100% in assay [1], 42% in assay [2] and 0% in assay [3].
Turning to `Br.CC1(C)N=C(N)N=C(N)N1OCc1cccc2c1ccc1ccccc12`, the Inhibition is 95% in assay [1], 97% in assay [2] and 63% in assay [3].
For `Cc1cc(N2CCCCC2)nc2ccc(NC(=O)c3cc(=O)c4ccccc4o3)cc12` the same measures were 98%, 19% and 15%.
For `Cc1cnc(C[S+]([O-])c2nc3cc(C(F)(F)F)ccc3[nH]2)cc1OCc1ccccc1` (stereo unspecified) the same measures were 93%, 76% and 0%.
For `COc1ccc(CN2CCCN(Cc3cccc(NC(=O)c4ccc(Cl)c(Cl)c4)c3)CC2)cc1.O=C(O)C(F)(F)F` the same measures were 86%, 19% and 38%.
On to `C#CCNCc1ccc(-c2cccc(-c3nc4cccc(C)c4[nH]3)c2)cc1.O=C(O)C(F)(F)F`, for which the Inhibition in assay [1] is 100%; in assay [2], 32%; in assay [3], 0%.
The matching figures for `CC12CC3CC(C)(C1)CC(Nc1nc(N4CCOCC4)nc4ccccc14)(C3)C2`: 95%, 14% and 31%.
The matching figures for `CC(C)N(CC(=O)c1ccc(O)c(C(=O)O)c1)Cc1ccccc1.Cl`: 97%, 26% and 0%.
For `CC(=O)Nc1ccc2[nH]cc(C3CCN(CC4CCC(NC(=O)/C=C/c5ccc(Cl)c(Cl)c5)CC4)CC3)c2n1` (stereo unspecified) the same measures were 100%, 79% and 17%.
Take `Cl.N#Cc1cccc(-c2ccc(C(=O)Nc3ccc4c(c3)CCN(C3CCC3)CC4)cn2)c1`: the Inhibition came out at 96% in assay [1], 5% in assay [2] and 26% in assay [3].
The matching figures for `COCCNCc1ccc(-c2ccc(CNC3CCN(Cc4ccccc4)CC3)cc2)cc1.O=C(O)C(F)(F)F`: 100%, 61% and 22%.
For `Cl.N=c1c2c(n(Cc3ccccc3)c3c1CCC3)CCCC2`, the values for the Inhibition in assay [1], in assay [2] and in assay [3] were 86%, 39% and 4%, respectively.
The matching figures for `CC(=O)Nc1nc(C(=O)Nc2cccc(-c3ccc(-c4nc5ccccc5[nH]4)cc3)c2)cs1`: 100%, 60% and 88%.
Turning to `CCCNCc1ccc(-c2ccc(CN(C(=O)c3nn(-c4ccccc4)nc3C)C3CC3)cc2)nc1.O=C(O)C(F)(F)F`, the Inhibition in assay [1] was 100%; in assay [2] it was 0%; in assay [3], 23%.
The matching figures for `O=C(c1ccccc1)N1COCC(CCN2CCC(N3CCCC3)CC2)(c2ccc(Cl)c(Cl)c2)C1` (stereo unspecified): 83%, 9% and 18%.
On to `CCCCCCN1CCCN(Cc2cccc(C(=O)Nc3ccc(C(C)(C)C)cc3)c2)CC1.O=C(O)C(F)(F)F`, for which the Inhibition is recorded as 93% in assay [1], 23% in assay [2] and 41% in assay [3].
On to `COc1ccc(-c2ccc(NC(=O)c3ccc(C#N)cc3)c(F)c2)cc1CN(C)CCN(C)C.O=C(O)C(F)(F)F`, for which the Inhibition stood at 88% in assay [1], 0% in assay [2] and 24% in assay [3].
The matching figures for `Fc1cc(Cl)ccc1Nc1ccnc2cc(-c3ccc(CN4CCCCC4)o3)ccc12`: 100%, 99% and 16%.
For `O=C(Nc1ccc(S(=O)(=O)N2CCCCC2)cc1)c1cc(-c2ccccc2O)n[nH]1` the same measures were 94%, 81% and 13%.
For `COc1ccc(CC(=O)NC2CCN(c3ccnc4cc(Cl)ccc34)C2)cc1.O=C(O)C(F)(F)F` (stereo unspecified) the same measures were 100%, 88% and 0%.
Consider `Cl.N=c1n(CCN2CCCC2)c2ccccc2n1CC(O)c1ccc(Cl)c(Cl)c1` (stereo unspecified), for which the values for the Inhibition in assay [1], in assay [2] and in assay [3] were 100%, 6% and 36%, respectively.
The matching figures for `CC(C)COc1ccc(Cl)cc1Cc1ccc(-c2nc3ccc(F)cc3[nH]2)o1`: 97%, 49% and 35%.
The matching figures for `CS(=O)(=O)c1ccc2c(c1)CCN(CCC1CCC(NC(=O)C(=Cc3cccc(C#N)c3)c3ccc(-c4ccccc4)cc3)CC1)CC2` (stereo unspecified): 99%, 13% and 24%.
As for `Cc1sc2ncnc(Sc3nc4ccccc4[nH]3)c2c1C`, the Inhibition in assay [1] turned out to be 99%; in assay [2], 100%; in assay [3], 14%.
For the compound `COc1ccc(O)c(Cc2cnc3nc(N)nc(N)c3c2C)c1.O=C(O)C(F)(F)F`, the Inhibition in assay [1] is reported as 94%; in assay [2] it was 74%; in assay [3] it was 56%.
The matching figures for `O=C(Nc1ccc(-c2nc3ccccc3[nH]2)cc1)c1ccc(Cl)c([N+](=O)[O-])c1`: 99%, 4% and 6%.
For `COc1ccc(Nc2nccc(N3CCC(NC(=O)Nc4ccc5c(c4)OCO5)C3)n2)cc1` (stereo unspecified) the same measures were 98%, 57% and 27%.
In the case of `COc1ccc(Br)cc1/C=C/C(=O)Nc1ccc(C2CCCN(C)C2)cc1.O=CO` (stereo unspecified), the results for the Inhibition in assay [1], in assay [2] and in assay [3] were 100%, 35% and 18%, respectively.
The matching figures for `Cl.O=C(Nc1ccc(C(=O)Nc2cccc(C3=NCCN3)c2)cc1)Nc1ccc(C2=NCCN2)cc1`: 96%, 98% and 0%.
Regarding `CCOC(=O)C(C)(C)Oc1ccc(CN(Cc2ccc(CC(C)C)cc2)C(=O)Nc2ccc(F)cc2F)c(OC)c1`, the Inhibition is 97% in assay [1], 96% in assay [2] and 5% in assay [3].
For `O=C(/C=C/c1ccc(Cl)c(Cl)c1)NC1CCC(CN2CCC(c3nc4cc(O)ccc4[nH]3)CC2)CC1` (stereo unspecified) the same measures were 100%, 84% and 41%.
In the case of `CCc1cc(NC(=O)Nc2ccnc3ccccc23)ccc1OC.Cl`, the Inhibition in assay [1] is 85%; in assay [2], 24%; in assay [3], 0%.
For `O=C(Nc1cc(C(F)(F)F)cc(C(F)(F)F)c1)NC(CCCN1CCC2(CC1)OCc1ccccc12)c1ccc(Cl)c(Cl)c1` (stereo unspecified) the same measures were 94%, 87% and 26%.
In the case of `O=C(O)C(F)(F)F.OC1CCCN(Cc2ccc(-c3cccc(-c4nc5ccccc5[nH]4)c3)cc2)C1` (stereo unspecified), the figures for the Inhibition in assay [1], in assay [2] and in assay [3] were 86%, 0% and 14%, respectively.
The matching figures for `O=C(/C=C/c1ccc(Cl)c(Cl)c1)NC1CCN(CCCNC(=O)c2cccc(Cl)c2)CC1.O=C(O)C(F)(F)F`: 100%, 28% and 36%.
For `O=C(/C=C/c1ccc(Cl)c(Cl)c1)NC1CCC(CN2CCC(Cc3c[nH]c4ccccc34)CC2)CC1` (stereo unspecified) the same measures were 100%, 9% and 25%.
With `Cc1cc(-c2ccc3occ(CCN)c3c2)cnc1N`, the figures for the Inhibition in assay [1], in assay [2] and in assay [3] were 92%, 56% and 0%, respectively.
For `COc1ccc(-c2cccc(NC(=O)c3ccc(C#N)cc3)c2)cc1CN1CCCC1.O=C(O)C(F)(F)F` the same measures were 98%, 15% and 30%.
Consider `Cc1cnccc1/C=C/c1cccc(OCCCN2CCc3ccc(S(C)(=O)=O)cc3CC2)c1`, for which the Inhibition in assay [1] is listed as 92%; in assay [2] it was 72%; in assay [3], 1%.
The matching figures for `O=C(O)C(F)(F)F.O=[N+]([O-])c1cccc(CNCC2CCN(Cc3ccc(O)cc3)CC2)c1`: 98%, 5% and 8%.
As to `COc1ccccc1C(=O)N1CCN(Cc2cccs2)CC1`, the Inhibition in assay [1] is 96%; in assay [2], 1%; in assay [3], 87%.
